Our source for the growth values is PubChem BioAssay (NCI).

About 83,000 compounds went through this panel and 20% of them were active in at least one assay; those are over-represented in the sample as a whole.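 Values shown are percent growth following 48 h exposure of cells in 96-well plates to a single concentration of compound; below 10 was considered active.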 Unmarked numbers belong to inactive results. Calls of active or inactive are those of the source.

The subject of one assay is EKVX NSCLC. Description: NCI-60 one-dose screen, 48 h (100 = growth as untreated, 0 = no growth, -100 = all killed). As to conditions: 10 µM unless noted.
For the molecule `CC(C)OC(=O)c1ccc([N+](=O)[O-])cc1`, the growth is 96%. The same measure, in the same setting: the value for `COc1cc(CN2CCO[C@H](COc3cccc(F)c3)C2)ccc1Cl` was 46.3%. The same measure, in the same setting: the value for `COc1cc(NC(C)CCCN)c2ncccc2c1Oc1ccc(Cl)cc1` (stereo not given) was 77.1%; that for `OC(c1cc(-c2ccc(C(F)(F)F)cc2)nc(-c2ccc(C(F)(F)F)cc2)c1)C1CCCCN1` (stereo not given) was -65.4% (active).

Take `C=CCn1c(C)nc2cc(Nc3nc(Nc4ccc5nc(C)n(CC=C)c5c4)nc4ccccc34)ccc21`: the growth was 97.1%. Still for that read-out and setting: the value for `Fc1ccc2c(CN3CCO[C@H](COc4cccc(Cl)c4)C3)c[nH]c2c1` was 74.3%.

The test system of the next assay is SN12C renal. The assay is described as above. The note with it: 10 µM unless noted.
Turning to `Cn1nc(C(F)(F)F)cc1-c1cc(Cl)c(OCc2ccc(Cl)cc2)c(-c2ccc(Cl)c(C(F)(F)F)c2)c1O`, the growth is 5.76% (active). Still for that read-out and setting: the value for `CC(=O)O[C@H]1[C@H](CC#CC#CC[C@@H]2C[C@]3(C)[C@H]4CC=C5[C@H]6[C@@H](C)[C@H](C)CC[C@]6(C(=O)NCCN(CCN)CCN)CC[C@@]5(C)[C@]4(C)CC[C@H]3C(C)(C)[C@H]2OC(C)=O)C[C@]2(C)[C@H]3CC=C4[C@H]5[C@@H](C)[C@H](C)CC[C@]5(C(=O)NCCN(CCN)CCN)CC[C@@]4(C)[C@]3(C)CC[C@H]2C1(C)C` was 51.9%; that for `CC(=O)c1ccc(Nc2nc(Cl)nc(Oc3c(Cl)cccc3Cl)n2)cc1` was 93.1%; that for `Oc1[nH]c2ccccc2c1/C=c1/ccc2c(c1)N=C(c1ccc(C(F)(F)F)cc1)N=2` was 63.7%. As to `Brc1cccc(-n2ncc3c(Nc4ccc(-c5nnc(-c6ccccc6)o5)cc4)ncnc32)c1`, the growth was 97.8%. On the same count and under the same terms, as for `CCNC(=S)N(Cc1ccccc1)Cc1ccccc1`, the figure is 103%; as for `COc1cccc(CC(C)=C(c2ccc(OCCCN(C)C)cc2)c2ccc(OCCCN(C)C)cc2)c1`, -84.7% (active); as for `N[C@@H](CO)C(=O)O`, 101%.

On to `O=C(c1ccc(C(F)(F)F)c(Cl)c1)N(Cc1ccc(Cl)cc1)c1ccc(-c2cc(C(F)(F)F)[nH]n2)c(O)c1`, for which the growth was 14.6%.

Turning to `c1ccc(C(Nc2ccccn2)(c2ccccc2)c2ccccc2)cc1`, the growth was 75.9%.

In the case of `CC[C@H](Nc1nc(N)nc(N)c1Cl)c1nc2cccc(NCc3ccc(C(=O)NO)cc3)c2c(=O)n1-c1ccccc1`, the growth was 10%. Same read-out and setting: as for `N#Cc1nc(-c2ccc(Cl)cc2)cc(-c2ccc(Nc3nc(N4CCCCC4)nc(N4CCCCC4)n3)cc2)c1N`, the figure is 104%; as for `C#CC[C@@H]1C[C@]2(C)[C@H]3CC=C4[C@H]5[C@@H](C)[C@H](C)CC[C@]5(C(=O)NCCCCN)CC[C@@]4(C)[C@]3(C)CC[C@H]2C(C)(C)[C@H]1OC(C)=O`, 73.8%; as for `Cn1nc(C(F)(F)F)cc1-c1c[nH]c(OCc2ccc(Cl)cc2)c(-c2ccc(Cl)c(C(F)(F)F)c2)c1=O`, 4.1% (active).

Turning to `COc1ccc(NC(=O)c2ccc(C(F)(F)F)nc2Nc2ccc(Cl)cc2C)cc1Cl`, the growth is 24%. The same measure, in the same setting: as for `O=C(Cn1nncc1CN1C(=O)CSC1=O)Nc1ccc(F)cc1`, the figure is 98.3%; as for `COc1ccc(NC(=O)/C=C/c2ccc(Cl)c(Cl)c2)cn1`, 88.9%. As for `CCCCNCC(O)c1cc(-c2ccc(C(F)(F)F)cc2)nc(-c2ccc(C(F)(F)F)cc2)c1` (stereo not given), the growth was -73.2% (active). On the same count and under the same terms, as for `CCCc1cc2c(cc1CN(Cc1cc3c(cc1CCC)OCO3)C(=N)OCC)OCO2`, the figure is 80%. The same measure, in the same setting: the value for `CCCNC(=S)N/N=C(\C)c1ccccn1` was 31.6%. As for `C#CC[C@@H]1C[C@]2(C)[C@H]3CC[C@@H]4[C@H]5C(C(=C)C)CC[C@]5(C(=O)NCCCN5CCN(CCCN)CC5)CC[C@@]4(C)[C@]3(C)CC[C@H]2C(C)(C)[C@H]1OC(C)=O` (stereo not given in full), the growth is -84.4% (active). `COc1cc2nccc(Oc3ccc(NC(=O)C4(C(=O)Nc5c(F)cc(F)cc5F)CC4)cc3)c2cc1Oc1ccc(N)cn1`: the growth is 30.6%. With `COc1ccc2[nH]c(C(=O)OCc3ccc4cccc(O)c4n3)cc2c1`, the growth was -74.8% (active).

For `CCOCC(O)(c1ccc(Cl)cc1)c1ccc(Cl)cc1`, the growth was 105%.

Regarding `Cc1cc(C)cc(NC(=O)Cn2nncc2CN2C(=O)CSC2=O)c1`, the growth was 103%.

`Cc1ccc(NC(=O)Cn2nncc2CN2C(=O)CSC2=O)cc1C`: the growth is 105%. The same measure, in the same setting: the value for `COC(=O)/C=C/c1cc(OC(C)=O)c2c(c1)[C@@H](C(=O)OC)[C@H](c1ccc(OC(C)=O)c(OC(C)=O)c1)O2` was 24.2%. Same read-out and setting: the value for `N=c1n(Cc2ccccc2)c(N)cc(=O)n1Cc1ccccc1` was 12.8%; that for `CC(C)[C@H](CN)NC[C@H](C)NS(=O)(=O)c1ccc(C(C)(C)C)cc1` was 99.8%.

In the case of `COc1ccc(/C(=C\c2ccc3c(c2)OCO3)C(=O)Nc2nc3ccccc3s2)cc1`, the growth was 98.3%. With `Cc1ccc(-c2cnc3sc4ccc(Cl)cc4n23)cc1`, the growth was 93%. For `COc1cc(C2Nc3ccccc3S2)cc(CN2CCOCC2)c1O` (stereo not given), the growth was 91.9%. Turning to `CC1=C(O)C(=O)C(c2c(C)cc(C)c(Br)c2C)=C(O)C1=O`, the growth was 55%. In the case of `CC(C)OC(=O)c1ccc([N+](=O)[O-])cc1`, the growth was 97.7%.

As to `COc1cc(CN2CCO[C@H](COc3cccc(F)c3)C2)ccc1Cl`, the growth was 29.3%. On to `COc1cc(NC(C)CCCN)c2ncccc2c1Oc1ccc(Cl)cc1` (stereo not given), for which the growth is 77.3%. The same measure, in the same setting: the value for `OC(c1cc(-c2ccc(C(F)(F)F)cc2)nc(-c2ccc(C(F)(F)F)cc2)c1)C1CCCCN1` (stereo not given) was -78.5% (active). On the same count and under the same terms, the value for `C=CCn1c(C)nc2cc(Nc3nc(Nc4ccc5nc(C)n(CC=C)c5c4)nc4ccccc34)ccc21` was 96.5%; that for `Fc1ccc2c(CN3CCO[C@H](COc4cccc(Cl)c4)C3)c[nH]c2c1` was 49.1%.
